Potency data for 40 compounds are collected here from PubChem BioAssay (Tox21).

The source made the active and inactive calls. Entries that show only a call come without a potency. Calls come from the whole dose curve.

This assay in a line: G protein-coupled receptor (GPCR) small molecule agonists, calcium flux assay: HEK293 wild type cell line counter screen (AID 1920065). Particulars: HEK293 WT calcium flux, fluorescence, agonist mode; series mostly up to 57.6 µM. The text has this: U.S. Tox21 Program National Center for Advancing Translational Sciences [NCATS] Division of Preclinical Innovation [DPI] U.S. Environmental Protection Agency [EPA] National Institutes of Environmental Health Sciences [NIEHS] National Toxicology Program [NTP] U.S. Food and Drug Administration [FDA] Assay overview: The increased intracellular calcium release that occurred upon G protein-coupled receptor (GPCR) activation led to the frequent use of calcium flux assays to detect GPCR activation. For the purpose of studying and screening compounds that may activate GPCR, receptor-overexpressing models were typically generated using Hek293 wild-type (WT) cells. In order to eliminate the compounds that may have induced calcium release for non-specific activation, a counter-assay utilizing calcium flux on Hek293 WT cells was performed. The data were formulated in order to serve as a control for any calcium flux detection utilizing Hek293 cells with either GPCR overexpression or gene modification. The procurement of Hek293 WT cells from ATCC. Fluorescence intensity can be utilized to determine the activation of the compound in a calcium flux assay. As a counter control, this cell line was utilized to screen the Tox21 10K compound library.
Assay Protocol Summary: Hek293 cells were dispensed at 1500cells/4uL/well in 1536-well black wall/clear bottom plates using a multidrop dispenser. After the assay plates were incubated at a 37 C/5% CO2 incubator for 18 hours, 4 uL of Calcium Dye Solution was added to each well. The plates were incubated at 37 C for 1 hour. For agonist mode, 23 nL of compounds dissolved in DMSO, positive control (ATP) or DMSO only was transferred to the assay plate by a pin tool station. The fluorescence intensity in the plates was measured using FDSS 7000EX kinetic plate reader with a filter set of Ex/Em=480/540 for 3 min at 1 sec intervals. Each test compound was measured at 15 concentrations and in triplicates.
Take `CC(C)(CO)CO`: the Potency entry is “inactive”. For `C[Si](C)(C)N[Si](C)(C)C`, the Potency result was “inactive”.

As for `NCCNc1cccc2ccccc12`, the Potency entry is “inactive”.

Turning to `Cc1cn([C@H]2C[C@H](N=[N+]=[N-])[C@@H](CO)O2)c(=O)[nH]c1=O`, the Potency entry was “inactive”. In the case of `COC(=O)c1cccc(C(=O)OC)c1`, the Potency result is “inactive”.

With `C[C@]12C[C@H](O)[C@H]3[C@@H](CCC4=CC(=O)CC[C@@]43C)[C@@H]1CC[C@@H]2C(=O)CO`, the Potency result was “inactive”. With `CCCCC(CC)CO` (stereo not given), the Potency entry was “inactive”. Consider `Nc1ccc(S(=O)(=O)Nc2nccs2)cc1`, for which the Potency result is “inactive”.

As to `OC1C(O)C(O)C(O)C(O)C1O` (stereo not given), the Potency result was “inactive”. The value for `Cc1cnc(NC(=O)C2=C(O)c3ccccc3S(=O)(=O)N2C)s1` was “inactive”; that for `NNC(=O)c1ccncc1` was “inactive”; that for `NC(N)=NC(=O)c1nc(Cl)c(N)nc1N` was “inactive”. Consider `C#CCN(C)Cc1ccccc1`, for which the Potency result is “inactive”.

For `CCO[Si](CCC#N)(OCC)OCC`, the Potency result was “inactive”. In the case of `CC(=O)Nc1ccc(C(=O)O)cc1` it was “inactive”.

As to `O=C(O)c1ccc(C(=O)O)cc1`, the Potency result is “inactive”.

With `CCOCCOCCO`, the Potency result is “inactive”. Consider `COc1ccccc1O`, for which the Potency result is “inactive”. `Cc1ccc2c(c1)C(=O)OC2=O`: the Potency entry was “inactive”. `O=C(OCc1ccccc1)c1ccc(O)cc1`: the Potency entry is “inactive”. In the case of `O=C(O)CCCCCCCC(=O)O`, the Potency result was “inactive”. Regarding `CC(=O)Nc1ccc2c(c1)Cc1cc(NC(C)=O)ccc1-2`, the Potency result is “inactive”. In the case of `Nc1ccc2c(c1)C(=O)c1ccccc1C2=O`, the Potency entry is “inactive”. As to `O=C(c1ccccc1)C(O)c1ccccc1` (stereo not given), the Potency result was “inactive”. Turning to `CCCCCC1C(=O)CCC1CC(=O)OC` (stereo not given), the Potency entry is “inactive”. As for `COCC(C)O` (stereo not given), the Potency entry is “inactive”.

On to `CCCCCC1=CCCC1=O`, for which the Potency result is “inactive”. The value for `C#CC1(O)CC[C@H]2[C@@H]3CCC4=CCCC[C@@H]4[C@H]3CC[C@@]21C` (stereo not given in full) was “inactive”. In the case of `OCc1cccnc1`, the Potency result was “inactive”.

In the case of `CC(C)C(=O)Nc1ccc([N+](=O)[O-])c(C(F)(F)F)c1`, the Potency result was “inactive”.

Regarding `CC(O)COc1ccccc1` (stereo not given), the Potency result was “inactive”.

Consider `CCOC(=O)c1ccc(O)cc1`, for which the Potency entry was “inactive”.

Consider `CCCCCCCCCCCCS`, for which the Potency entry is “inactive”. As for `CCCCC(=O)O`, the Potency entry was “inactive”. For the compound `CN/C(=C\[N+](=O)[O-])NCCSCc1csc(CN(C)C)n1`, the Potency entry was “inactive”.

As for `COc1cc([C@H]2Oc3cc([C@H]4Oc5cc(O)cc(O)c5C(=O)[C@@H]4O)ccc3O[C@@H]2CO)ccc1O`, the Potency result is “inactive”.

Take `c1ccc2n[nH]nc2c1`: the Potency entry was “inactive”. Turning to `O=C1CCC(N2C(=O)c3ccccc3C2=O)C(=O)N1` (stereo not given), the Potency result was “inactive”. As to `NC(=NCCCCCCN=C(N)/N=C(\N)Nc1ccc(Cl)cc1)/N=C(\N)Nc1ccc(Cl)cc1`, the Potency entry was “inactive”. `CC(=O)C(=O)O`: the Potency entry was “inactive”.
